Experimental findings from PubChem BioAssay (NCI) are described below.

Test in all cases: NCI-60 one-dose screen, 48 h (100 = growth as untreated, 0 = no growth, -100 = all killed)
Holding throughout (settings): 10 µM unless noted

Assay [1] has as its system RPMI-8226 leukemia.
For assay [2], the system named is OVCAR-8 ovarian.
Assay [3] relates to OVCAR-5 ovarian.
Assay [4] relates to OVCAR-4 ovarian.
The test system of assay [5] is SK-OV-3 ovarian.
The test system of assay [6] is IGROV1 ovarian.
Assay [7] deals with OVCAR-3 ovarian.
For assay [8], the system named is HS 578T breast.
Assay [9] has as its system NCI/ADR-RES ovarian.
Assay [10] relates to T-47D breast.
Assay [11] has as its system BT-549 breast.
Assay [12] relates to MDA-MB-435 melanoma.
The subject of assay [13] is SW-620 colon.
The subject of assay [14] is MCF7 breast.
The test system of assay [15] is HCT-116 colon.
The test system of assay [16] is HCC-2998 colon.
The subject of assay [17] is KM12 colon.

Each structure is given as a SMILES string. Compounds without any hit were thinned out: in the full panel of roughly 83,000, 20% have a hit.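 Single-concentration screen, 48 h exposure, 96-well plates. Endpoint: percent growth. Below 10 = active.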 Values without a mark were called inactive. The source made the active and inactive calls.

`Cc1nnc(Nc2ccc(NC(=O)Nc3ccc(Cl)cc3)cc2)c2ccccc12`: the growth was -11.9% (active) in assay [1]; 31.4% in [2]; 72.8% in assay [3]; 42.6% in [4]; 66.4% in [5]; 62% in assay [6]. In addition, the growth in [7] is 44.4%; in [8], 3.43% (active); in [9] it was 45.1%; in [10], 8.43% (active); in assay [11] it was 11.4%; in [12], -40% (active). Moreover, the growth in [13] is 20.3%; in assay [14], 24.9%; in assay [15], 7.67% (active); in assay [16] it was 40.5%; in assay [17] it was 14.1%.

Consider `CC(=O)Oc1ccc(C2OC(c3ccc4ccccc4c3OC(C)=O)=NN2C(C)=O)c(OC(C)=O)c1` (configuration not stated), for which the growth in assay [1] was 21.2%; in assay [2], 8.13% (active); in [3] it was 63.2%; in [4] it was 32.2%; in assay [5], 27.6%; in assay [6] it was 20.3%. Further, the growth is 18.7% in [7]; 59.7% in assay [8]; 11.1% in [9]; 25% in [10]; 31% in [11]; 33.6% in assay [12]. The growth is 32% in assay [13]; 15.6% in assay [14]; 20.6% in assay [15]; 29.9% in assay [16]; 19.7% in [17].

`Cc1nc2cc(NC(=O)CN3CCN(CCN4C(=O)c5cccc6cccc(c56)C4=O)CC3)ccc2s1`: the growth is 28.9% in assay [1]; 30.2% in [2]; 72% in [3]; 61.4% in assay [4]; 66.3% in assay [5]; 44% in assay [6]. In addition, the growth in assay [7] was 74.3%; in assay [8] it was 69.5%; in [9] it was 45.9%; in assay [10], 50.7%; in [11], 70.1%; in assay [12], 57.8%. Besides, the growth in [13] was 31.4%; in [14], 32.5%; in assay [15], 22.3%; in assay [16] it was 59.4%; in assay [17], 51.6%.

With `NC(=O)NN=C(C1CC1)C1CC1`, the growth in assay [1] was 114%; in assay [2], 123%; in assay [3], 101%; in [4], 104%; in assay [5], 104%; in assay [6] it was 109%. For the same compound, the growth in [7] is 106%; in assay [8], 97%; in assay [9], 105%; in assay [10], 107%; in assay [11] it was 106%; in assay [12] it was 105%. Moreover, the growth in assay [13] is 98.6%; in assay [14], 92.9%; in [15], 102%; in assay [17] it was 104%.

For `C[C@]12CC[C@@H]3c4ccc(O)c([N+](=O)[O-])c4CC[C@H]3[C@@H]1CC[C@@H]2NS(=O)(=O)c1cccc(Br)c1`, the growth is 10.7% in [1]; 40% in assay [2]; 88.2% in assay [3]; 40.4% in assay [4]; 80.3% in assay [5]; 34.8% in assay [6]. In addition, the growth in assay [7] is 28.5%; in assay [8], 62.5%; in [9] it was 26.8%; in assay [10], 24.6%; in assay [11], 29.3%; in assay [12], 10.7%. Moreover, the growth in assay [13] is 44.5%; in assay [14], 14.6%; in [15], 21.8%; in assay [16], 51.2%; in [17], 17.4%.

For the compound `C=CCCCCCCCCC(=O)[O][Sn]([CH2]CCC)([CH2]CCC)[CH2]CCC`, the growth is -27.3% (active) in [1]; -74.2% (active) in assay [2]; -89.4% (active) in [3]; -96.7% (active) in [4]; -98.8% (active) in assay [5]; -72.9% (active) in assay [6]. The growth was -97.9% (active) in assay [7]; -46.4% (active) in [8]; -90.3% (active) in assay [9]; -71.5% (active) in assay [10]; -99.2% (active) in [11]; -86% (active) in assay [12]. The growth in [13] was -81.7% (active); in [14], -66.4% (active); in [15] it was -95.8% (active); in assay [16] it was -97.9% (active); in assay [17] it was -92.6% (active).

Turning to `Cc1ccc(C(=O)Nc2ccc(Cl)cc2C(=O)NCc2ccccc2)cc1`, the growth is 77.8% in assay [1]; 87.9% in [2]; 100% in [3]; 79.5% in assay [4]; 117% in [5]; 84.1% in assay [6]. Besides, the growth is 91.6% in assay [7]; 89.7% in assay [8]; 72.5% in assay [9]; 94% in assay [10]; 103% in assay [11]; 2.07% (active) in [12]. Besides, the growth was 58.9% in assay [13]; 53.9% in [14]; 89.9% in [15]; 86.9% in [16]; 60.5% in assay [17].

`CCC(=O)Nc1ccccc1C#C/C=C\C#Cc1ccccc1C(F)(F)F`: the growth was 100% in assay [1]; 106% in [2]; 53.8% in assay [3]; 85.8% in [4]; 52.3% in [5]; -21.8% (active) in assay [6]. Besides, the growth was 70.2% in assay [7]; 17.1% in assay [8]; 27.2% in assay [9]; 65.4% in assay [10]; 39.9% in [11]; 0.785% (active) in assay [12]. Besides, the growth in assay [13] is 29.7%; in [14], 33.2%; in [15], 41%; in assay [16], 70.6%; in [17], 41.5%.

Take `Cc1cc(C)c2c(c1)N1OC(C2)C[C@H]1/C=C/c1ccccc1` (some centres not stated): the growth was 94.9% in [1]; 102% in assay [2]; 99% in assay [3]; 81.8% in assay [4]; 116% in assay [5]; 82.3% in [6]. The growth in assay [7] was 116%; in assay [8] it was 122%; in [9], 95.9%; in assay [10], 93.6%; in assay [11], 105%; in assay [12], 87.2%. Moreover, the growth in assay [13] is 108%; in assay [14], 88%; in assay [15], 84.6%; in assay [16] it was 98.2%; in assay [17], 107%.
